The full list was thinned out, with hits kept by preference.
PNC inhibitor: inhibitors of perinucleolar compartment assembly; PC3M PTB-GFP, PNC prevalence imaging, 16 h; hits give low values; activity change (PNC), negative = inhibition, % at 10 µM; 140,000 compounds, 3.1% hits; AID 2417;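 active means readout at or below -70, meaning at least 70% loss of cells showing the perinucleolar compartment, a nuclear body marking cancer cells; inconclusive means readout between -30 and a set limit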;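 further: plate controls were DMSO wells for no effect and camptothecin positive control wells for full effect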
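Read-out is percentage of cells bearing a perinucleolar compartment, from automated 20x imaging of fixed, Hoechst-stained PC3M PTB-GFP cells. Cells were seeded 4 h, then exposed 16 h to compound (23 nl of library stock) in duplicate plates.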
HTT aggregate: mutant huntingtin aggregation inhibition; PC12 HttQ103-GFP aggregates, Acumen cytometry, 40 h; Potency, µM (highest dose often 46.1 µM), for the others: top-dose activity change, negative = inhibition, usual class: inhibitors; 220,000 compounds, 1.1% hits; AID 1688; further: potency means the concentration at half of the fitted maximal effect; on the % scale 0 is the no-effect control and ±100 the full control effect; nearly all actives have a fitted effect of over 60% in size
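Inducible Q103 Huntingtin exon 1–GFP PC12 line, 1500 cells/well in phenol red free DMEM with 5% equine and 5% calf serum. Tebufenozide 100 nM induced expression; compounds titrated; aggregates quantified by cytometry.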
HTT cytoprotect: cytoprotection in Huntington HTT-Q103 PC12 cell model | 230,000 compounds, 0.14% hits | AID 1471 | PC12 HTT-Q103 induced, cytoprotection, ATP luminescence, 40 h | Potency, µM (top dose mostly 56.4 µM), for inactives: cytoprotection (ATP increase), most hits filed as activators; further: potency means the concentration at half of the fitted maximal effect; % of control where 0% means no effect; nearly all actives have a fitted effect of over 45% in size
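Cells were plated at 1500 per well in phenol red-free DMEM with 5% equine and 5% calf serum. Tebufenozide (100 nM final) and compounds were added, then ATPlite reagent, and luminescence was read.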
Starred values were filed as active, the others as inactive; ? = inconclusive; . = not tested or not shown; [ ] = dose if it differs, or a comment. Unless noted, the call rests on the fitted dose curve; in most records, active means well fitted curve in the direction sought with a large enough effect; inconclusive means small, poorly fitted or top-dose-only effect, or another doubt; inactive means no such curve, though single readings can be large; an effect the other way counts as inactive or inconclusive.

SMILES | PNC inhibitor | HTT aggregate | HTT cytoprotect
CC(C)(C)C1CCC(OC(=O)CN2CCOCC2)CC1 (configuration not stated) | 21 | 3% | 10%[10 µM]
COc1ccccc1N(CC(=O)NCc1ccccc1)C(=O)CCC(=O)Nc1ccccn1 | -100* | -8% | 10%[10 µM]
O=C(COCc1nc2ccccc2c(=O)[nH]1)NCC1CCCCC1 | -100* | -11% | 11%[10 µM]
Cc1ccc2[nH]c3c(NCc4ccco4)ncnc3c2c1 | -14 | 11µM* | -89%[0.074 µM]
CN(Cc1ccccc1)C(=O)C1CCC(CNS(=O)(=O)c2cccc3cccnc23)CC1 (configuration not stated) | . | 13%[9.22 µM] | 25%[10 µM]
CCSC1=NCCN1C(=O)c1c(-c2ccccc2Cl)noc1C | . | 6% | -5%[10 µM]
COC(=O)c1c(NC(=O)CSc2nc(-c3ccco3)cc(C(F)(F)F)n2)sc2c1CCCC2 | -24 | -6% | 13%
Cc1nc2ccccn2c1-c1csc(Nc2cccc(O)c2)n1 | . | 22%[9.22 µM] | ?
O=C(c1ccc(Cl)cc1)c1nnc(-c2ccncc2)o1 | -82* | 0% | 9%[10 µM]
COc1ccccc1NC(=O)CN1C(=O)CSC(C)C1=O (configuration not stated) | -15 | 6% | 6%[10 µM]
COc1cc2c(cc1OC)CN(CC(=O)Nc1ccc3c(c1)OCO3)CC2 | -24 | 17% | -21%
Cc1ccc2c(c1)N(S(=O)(=O)c1ccc(F)cc1)C(C(C)(C)C)CO2 (configuration not stated) | -27 | -17% | 13%[10 µM]
CN1CCN(c2ncncc2-c2ccoc2)CC1 | . | . | 28%
C=CCOc1cccc(/C=N/NC(=O)CN(c2cc(Cl)ccc2OC)S(=O)(=O)c2ccc(C)c([N+](=O)[O-])c2)c1 | ? | 31% | 19%[10 µM]
COc1ccc(C(CNC(=S)NCc2ccccc2)N2CCCC2)cc1 (configuration not stated) | . | 23% | 2%
COc1ccc(OC)c(-c2c3cc(O)c(=O)cc-3oc3cc(O)c(O)cc23)c1 | -6 | 5µM* | .
COC(=O)c1ccccc1NCCO | . | 24%[9.22 µM] | 0%[10 µM]
N=c1c2c(-c3ccccc3)c(-c3ccccc3)n(Cc3ccco3)c2ncn1CCCn1ccnc1 | -98* | -14% | 0%[0.074 µM]
Cc1cc(Br)ccc1NC(=O)CN1C(=O)C2C3CC(c4ccccc4)C(C3)C2C1=O (configuration not stated) | 72 | ? | -9%
Cc1ccc(N2C(=O)c3cccc4c([N+](=O)[O-])ccc(c34)C2=O)c2cccnc12 | . | -33%[9.22 µM] | -37%[10 µM]
CCn1c(Cc2ccccc2)nnc1SCC(=O)Nc1cc(C)on1 | -107* | -7% | ?
Cn1c2c(c(=O)n(C)c1=O)C(c1ccc(Br)cc1)Nc1ccccc1O2 (configuration not stated) | 23 | -13% | -10%[0.074 µM]
CCC1CCCCN1Cc1nc2c(c(=O)n(C)c(=O)n2C)n1CCC(C)C (configuration not stated) | -18 | -16% | -11%
CCC(C)Nc1nc(OCC(F)(F)F)nc(OCC(F)(F)F)n1 (configuration not stated) | 50 | 5% | -3%
O=c1[nH]c(CCC2CCCC2)nc2ccccc12 | 51 | 13% | -10%[10 µM]
SMILES | PNC inhibitor | HTT aggregate | HTT cytoprotect
Cc1onc(-c2c(Cl)cccc2Cl)c1C(=O)Nn1cnnc1 | -107* | -29% | -4%
Cc1ccc(S(=O)(=O)NCC(=O)N2CCOCC2)cc1 | ? | 1% | -16%
COc1ccc(NS(=O)(=O)c2ccc(OC)c3ccccc23)cn1 | -13 | 18µM* | -23%
CC(N=C1NC(C)(C)Cc2ccccc21)C(=O)O (configuration not stated) | . | -8%[9.22 µM] | -11%[10 µM]
Cc1ccc(-c2cc(C(F)(F)F)n3ncc(C(=O)N4CCCc5ccccc54)c3n2)cc1 | -100* | -3% | 10%[10 µM]
O=C(Cc1coc2ccc3ccccc3c12)Nc1nccs1 | -107* | -27% | 0%
Cn1cc(CN2CCN(Cc3cccnc3)CC2)c(-c2ccc3c(c2)OCCO3)n1 | . | 20%[9.22 µM] | 9%[10 µM]
O=C(O)c1cccc(N2C(=O)c3cccc4c(Cl)ccc(c34)C2=O)c1 | . | 11% | .
CCO[C@H]1OC(C(=O)N2CCN(Cc3ccc4c(c3)OCO4)CC2)=C[C@@H](c2ccccc2)[C@@H]1CCCO | . | -18%[9.22 µM] | -14%[10 µM]
Cc1occc1C(=O)Nc1ccc2ccccc2c1 | 16 | -17% | -26%
CCN(CC)c1ccc(N=Cc2ccccc2[N+](=O)[O-])cc1 | -99* | -15% | .
Cc1nn(-c2ccc([N+](=O)[O-])cc2)c2c1C(c1cccc(Br)c1)N1C(=N2)C(=O)Nc2ccccc21 (configuration not stated) | 20 | -4% | 1%[10 µM]
Cc1ccc(-c2cc(C(F)F)n3ncc(C(=O)N4CCc5ccccc54)c3n2)cc1 | . | -26%[9.22 µM] | -63%[10 µM]
N#CCC1c2ccccc2CCN1C(=O)Nc1ccc(Cl)cc1 (configuration not stated) | -81* | -17% | -9%[10 µM]
Cc1cccc(NCCC(=O)c2ccc([N+](=O)[O-])cc2)c1C | . | 5%[9.22 µM] | -49%
CCC(=NCCc1c(C)[nH]c2ccc(C)cc12)C1=C(O)CC(c2ccccc2)CC1=O (configuration not stated) | -116* | ? | -66%[10 µM]
O=C(CCC1CCCCC1)NC1=NCCS1 | -89* | 17% | .
Cc1[nH]nc2c1C(c1ccccc1F)CC(=O)N2 (configuration not stated) | -106* | -29% | -31%
CCN1C(=O)/C(=C/N2CC(C)CC(C)C2)SC1=S (configuration not stated) | -89* | 5%[9.22 µM] | -24%
O=c1c2c(nc3c(-c4cccc(Br)c4)c[nH]n13)CCCC2 | 26 | 3.5µM* | -37%[10 µM]
COc1cccc(-c2nc(CS(=O)CC(=O)NCc3ccccc3)c(C)o2)c1 (configuration not stated) | ? | 16% | -3%
O=C1C2CCCN2C(c2ccccc2)N1c1ccc(F)cc1 (configuration not stated) | 44 | -7% | 4%
CCOC(=O)c1nn(-c2ccccc2)c(=O)cc1SC(C)CC (configuration not stated) | -28 | 18% | 7%
CC1CCCN(C(=S)Nc2ccc3nc4n(c(=O)c3c2)CCCCC4)C1 (configuration not stated) | -119* | 4% | 6%[10 µM]
C/C(Cl)=C/CSc1nn2c(=O)c3ccccc3nc2s1 | -12 | -15% | -20%
SMILES | PNC inhibitor | HTT aggregate | HTT cytoprotect
Clc1ccc(-c2c[n+](Cc3ccc(Cl)cc3Cl)c3n2CCCCC3)cc1 | . | -4%[9.22 µM] | -46%[10 µM]
O=C(c1cc2c(ccc3ccccc32)oc1=O)N1CCN(CCO)CC1 | ? | ? | 8%[10 µM]
CN(C)S(=O)(=O)Oc1cccc(C(=O)Nc2cccc(Cl)c2)c1 | 26 | -25% | 33%
COCCCNC(=O)CN(CCc1ccccc1)S(=O)(=O)c1ccc(C)cc1 | . | 8% | -16%
COC(=O)c1cc(NC(=O)Cn2c(=O)cnc3ccccc32)cc(C(=O)OC)c1 | ? | 16% | 2%
CCCn1c(=O)c(/C(N)=N/O)nn(-c2cccc(C(F)(F)F)c2)c1=O | . | 7%[9.22 µM] | 8%[10 µM]
CCN(CC)S(=O)(=O)c1cc(C(=O)N(C)CC(=O)Nc2ccc(Cl)cc2)ccc1Cl | 9 | 6% | ?
O=C(CSCCN1C(=O)c2ccccc2C1=O)Nc1ccc2ccccc2c1 | ? | 8% | -13%[10 µM]
CC1CC(C)CN(CCOc2ccccc2-c2ccccc2)C1 (configuration not stated) | ? | 5% | -4%[10 µM]
CCCCOc1ccc(-n2nc(C)cc2C)nn1 | ? | 6% | -12%
CCc1nnc(NC(=O)c2ccncc2)s1 | ? | -9% | -16%
COC(=O)Cc1nnc(NC(=O)c2ccccc2)s1 | -95* | 0% | -17%[0.074 µM]

Screens as filed in PubChem.
